Where “and” joins values, the source holds several entries; their conditions need not be identical. Equal values may be shown once. Results filed as inconclusive are left out. Where a call stands in place of a potency, no number is given. Where a structure was tested more than once in an assay, its records may differ in their call. Calls of active or inactive are those of the source. Unless noted, the call rests on the fitted dose curve; in most records, active means well fitted curve in the direction sought with a large enough effect in the repeat runs; inconclusive means weak or mixed curves; inactive means no such curve, though single readings can be large; an effect the other way counts as inactive or inconclusive.
How the values were obtained:
[1] = qHTS assay for small molecule agonists of the p53 signaling pathway (AID 651631; calls by dose curve; further: nearly all actives have a fitted effect of over 15% in size)
Method in brief: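 Beta-lactamase reporter activity under p53 response elements was quantified in HCT-116 cells by FRET fluorescence, following 16 h incubation with test compounds at 37 °C and 2 h substrate development at room temperature.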

[2] = qHTS assay for small molecules that induce genotoxicity in human embryonic kidney cells expressing luciferase-tagged ATAD5 (AID 651632); further: nearly all actives have a fitted effect of over 15% in size; further: potency means the concentration at half of the fitted maximal effect
Method in brief: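 Test compounds were delivered by pin tool onto HEK293T reporter cells (2,000/well) expressing ATAD5 fused to luciferase. After 16 hr at 37C, 5% CO2, Amplite was added for 30 min at room temperature and luminescence was measured.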

[3] = qHTS assay for small molecule agonists of the p53 signaling pathway - cell viability (AID 651633; calls by dose curve;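 further: p53RE-bla HCT reporter cells with a stable beta-lactamase p53 reporter; series mostly up to about 83 µM; nearly all actives have a fitted effect of over 30% in size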)
Method in brief: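 Viability counter-read: CellTiter-Glo luminescence (30 min, room temperature) in the same p53RE-bla plates. These plates had been exposed to compounds for 16 h at 37 C.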

[4] = qHTS assay for small molecules that induce genotoxicity in human embryonic kidney cells expressing luciferase-tagged ATAD5 - cell viability (AID 651634; calls by dose curve; further: nearly all actives have a fitted effect of over 25% in size; further: potency means the concentration at half of the fitted maximal effect)
Method in brief: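 Quantitative high-throughput format. HEK293T cells expressing ATAD5 fused to luciferase were plated at 2,000 cells/well and treated 15.5 hr with compound versus DMSO. Viability was determined by fluorescent live-cell protease substrate, 30 min at 37C.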

[5] = qHTS assay for small molecule disruptors of the mitochondrial membrane potential - cell viability (AID 720634; calls by dose curve; further: nearly all actives have a fitted effect of over 20% in size; further: potency means the concentration at half of the fitted maximal effect)
Method in brief: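 Same-well counter-screen: following the MMP dye addition, CellTiter-Glo was added to 1 hr compound-treated HepG2 cells and luminescence read after 30 min at room temperature.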

[6] = qHTS assay for small molecule disruptors of the mitochondrial membrane potential (AID 720635); further: potency means the concentration at half of the fitted maximal effect
Method in brief: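 Mitochondrial membrane potential tracked with Mito-MPS dye, red aggregates (ex 540/em 590 nm) against green monomers (ex 490/em 535 nm). Compound treatment 1 hr at 37C, dye 30 min in HepG2.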

[7] = qHTS assay to test for compound auto fluorescence at 590 nm (red) in HepG2 cells (AID 720674)
Method in brief: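 Red autofluorescence (Ex/Em 540/590 nm, Rose Bengal sodium equivalents) was measured in HepG2 cells, 2,000 per well in MEM plus 10% FBS, plated overnight at 37 C. Readings were taken 1 hr after adding 23 nL compound or DMSO, at 37 C and 5% CO2.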

[8] = qHTS assay to test for compound auto fluorescence at 535 nm (green) in HepG2 cells (AID 720675)
[9] = qHTS assay to test for compound auto fluorescence at 460 nm (blue) in HEK293 cells (AID 720678)
Method in brief: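 Measured: blue fluorescence (Ex 405/Em 460 nm) of compound-treated HEK293 cells, incubated overnight at 37C with 5% CO2 and scaled to triamterene equivalents.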

[10] = qHTS assay to test for compound auto fluorescence at 590 nm (red) in HEK293 cells (AID 720679)
Method in brief: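 Using HEK293 cells at 2,000 per well, the screen added 23 nL of each compound after cell attachment and incubated overnight (37C, 5% CO2). The plate reader then captured red-label fluorescence, Ex/Em 540/590nm.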

Row | SMILES | Potency [1] | Potency [2] | Potency [3] | Potency [4] | Potency [5] | Potency [6] | outcome [7] | outcome [8] | outcome [9] | outcome [10]
1 | CCCCCCCCOc1ccc(C(=O)c2ccccc2)c(O)c1 | inactive | inactive | inactive | inactive | inactive | inactive and 61.1 µM (active) | inactive | inactive | inactive | inactive
2 | COC(=O)c1ccc(C=O)cc1 | inactive | inactive | inactive | inactive | inactive | inactive | inactive | inactive | inactive | inactive
3 | CC(C)CC(C)CC(O)CC(C)C (configuration not stated) | inactive | inactive | inactive | inactive | inactive | inactive | inactive | inactive | inactive | inactive
4 | COC(=O)C1CCC(C(=O)OC)CC1 (configuration not stated) | inactive | inactive | inactive | inactive | inactive | inactive | inactive | inactive | inactive | inactive
5 | Cc1ccc(O)c(-n2nc3ccccc3n2)c1 | inactive | 9.44 µM (active) and 6.11 µM (active) | inactive | inactive | 30.6 µM (active) | 21.1 µM (active) and 60.6 µM (active) and 30.6 µM (active) | inactive | inactive | inactive | inactive
6 | COCC(C)N (configuration not stated) | inactive | inactive | inactive | inactive | inactive | inactive | inactive | inactive | inactive | inactive
7 | Cc1cccc2ccccc12 | inactive | inactive | inactive | inactive | inactive | inactive | inactive | inactive | inactive | inactive
8 | OC[C@@H](O)[C@@H](O)[C@H](O)[C@H](O)CO | inactive | inactive | inactive | inactive | inactive | inactive | inactive | inactive | inactive | inactive
9 | CCOC(=O)C(C)(C)Oc1ccc(Cl)cc1 | inactive | inactive | inactive | inactive | inactive | inactive | inactive | inactive | inactive | inactive
10 | CC(=O)OC/C=C(C)/C=C/C=C(C)/C=C/C1=C(C)CCCC1(C)C | inactive | inactive | inactive | inactive | inactive | inactive | inactive | inactive | inactive | inactive
11 | CC(O)COc1ccccc1 (configuration not stated) | inactive | inactive | inactive | inactive | inactive | inactive | inactive | inactive | inactive | inactive
12 | C1CNCCN1 | inactive | inactive | inactive | inactive | inactive | inactive | inactive | inactive | inactive | inactive
13 | C=C(C)OC(C)=O | inactive | inactive | inactive | inactive | inactive | inactive | inactive | inactive | inactive | inactive
14 | C=CCOC(=O)CC(C)C | inactive | inactive | inactive | inactive | inactive | inactive | inactive | inactive | inactive | inactive
15 | O=C(O)CCCCC1CCSS1 (configuration not stated) | inactive | inactive | inactive | inactive | inactive | inactive | inactive | inactive | inactive | inactive
16 | CCCCCCCCCCCCCC(=O)OC(C)C | inactive | inactive | inactive | inactive | inactive | inactive | inactive | inactive | inactive | inactive
17 | C[C@]12C=CC(=O)C=C1CC[C@@H]1[C@@H]2C(=O)C[C@@]2(C)[C@H]1CC[C@]2(O)C(=O)CO | inactive | inactive | inactive | inactive | inactive | inactive | inactive | inactive | inactive | inactive
18 | Nc1cccc(N)c1 | inactive | inactive | inactive | inactive | inactive | 24 µM (active) | inactive | inactive | inactive | inactive
19 | NC(=O)NO | inactive | inactive | inactive | inactive | inactive | inactive | inactive | inactive | inactive | inactive
20 | O=[N+]([O-])c1ccc(O)cc1 | inactive | inactive | inactive | 56.6 µM (active) | inactive | 71.2 µM (active) and 61.1 µM (active) | inactive | inactive | inactive | inactive
21 | Cc1c(N(C)CS(=O)(=O)O)c(=O)n(-c2ccccc2)n1C | inactive | inactive | inactive | inactive | inactive | inactive | inactive | inactive | inactive | inactive
22 | CCCCOCCOCCSC#N | inactive | inactive | inactive | inactive | inactive | inactive | inactive | inactive | inactive | inactive

Row | SMILES | Potency [1] | Potency [2] | Potency [3] | Potency [4] | Potency [5] | Potency [6] | outcome [7] | outcome [8] | outcome [9] | outcome [10]
23 | COCCOCCOC | inactive | inactive | inactive | inactive | inactive | inactive | inactive | inactive | inactive | inactive
24 | CC(=O)Oc1ccccc1C(=O)O | inactive | inactive | inactive | inactive | inactive | inactive | inactive | inactive | inactive | inactive
25 | CN(C)Cc1cc(CN(C)C)c(O)c(CN(C)C)c1 | inactive | inactive | inactive | inactive | inactive | inactive | inactive | inactive | inactive | inactive
26 | C=CC(=O)NC(C)(C)CS(=O)(=O)O | inactive | inactive | inactive | inactive | inactive | inactive | inactive | inactive | inactive | inactive
27 | NC(=O)c1ccc([N+](=O)[O-])cc1Cl | inactive | inactive | inactive | inactive | inactive | inactive | inactive | inactive | inactive | inactive
28 | CC(=O)c1ccc(S(=O)(=O)NC(=O)NC2CCCCC2)cc1 | inactive | inactive | inactive | inactive | inactive | inactive | inactive | inactive | inactive | inactive
29 | CC(=O)CCC(C)C | inactive | inactive | inactive | inactive | inactive | inactive | inactive | inactive | inactive | inactive
30 | C=C(C)C(N)=O | inactive | inactive | inactive | inactive | inactive | inactive | inactive | inactive | inactive | inactive
31 | COc1ccc(C(=O)c2ccccc2)c(O)c1 | inactive | inactive | inactive | inactive | inactive | inactive | inactive | inactive | inactive | inactive
32 | COc1ccccc1NC(=O)CC(C)=O | inactive | inactive | inactive | inactive | inactive | inactive | inactive | inactive | inactive | inactive
33 | CCCCCCCC(=O)OCC(O)CO (configuration not stated) | inactive | inactive | inactive | inactive | inactive | inactive | inactive | inactive | inactive | inactive
34 | CC(C)=CCC/C(C)=C/CO | inactive | inactive | inactive | inactive | inactive |  | inactive | inactive | inactive | inactive
35 | CCOCCO | inactive | inactive | inactive | inactive | inactive | inactive | inactive | inactive | inactive | inactive
36 | C[C@]12CC[C@@H]3c4ccc(O)cc4C[C@@H](CCCCCCCCCS(=O)CCCC(F)(F)C(F)(F)F)[C@H]3[C@@H]1CC[C@@H]2O (some centres not stated) | inactive | inactive | inactive | inactive |  | 2.66 µM (active) and 2.73 µM (active) | inactive | inactive | inactive | inactive
37 | NC(=O)OCC(COC(N)=O)c1ccccc1 | inactive | inactive | inactive | inactive | inactive | inactive | inactive | inactive | inactive | inactive
38 | CC(C)Cc1ccc(C(C)C(=O)O)cc1 (configuration not stated) | inactive | inactive | inactive | inactive | inactive | inactive | inactive | inactive | inactive | inactive
39 | CO[C@H]1C=CO[C@@]2(C)Oc3c(C)c(O)c4c(O)c(c(/C=N/N5CCN(C)CC5)c(O)c4c3C2=O)NC(=O)/C(C)=C\C=C[C@H](C)[C@H](O)[C@@H](C)[C@@H](O)[C@@H](C)[C@H](OC(C)=O)[C@@H]1C | inactive | inactive | inactive | 23.7 µM (active) and 48.8 µM (active) and 39 µM (active) | inactive | 10.6 µM (active) and 24.5 µM (active) and 11 µM (active) | inactive | inactive | inactive | inactive
40 | Cc1cccc(Nc2cc(Cl)nc(SCC(=O)O)n2)c1C | inactive | inactive | inactive | inactive | inactive | inactive | inactive | inactive | inactive | inactive
41 | CC1(C)O[C@@H]2[C@@H](CO[C@@]3(COS(N)(=O)=O)OC(C)(C)O[C@@H]23)O1 | inactive | inactive | inactive | inactive | inactive | inactive | inactive | inactive | inactive | inactive
42 | CCN(CC)CCOC(=O)c1ccc(N)cc1 | inactive | inactive | inactive | inactive | inactive |  | inactive | inactive | inactive | inactive
43 | O=C1CCCCCN1 | inactive | inactive | inactive | inactive | inactive | inactive | inactive | inactive | inactive | inactive
